Measurements from PubChem BioAssay (NCATS).
Records with an inconclusive call do not appear. Calls of active or inactive are those of the source. Calls follow the shape of the dose curve; as a rule, active = well fitted inhibition curve with a large enough effect; inconclusive = small, poorly fitted or top-dose-only effect; inactive = flat fitted curve, though single readings scatter.

What follows are compounds tested against Aldehyde dehydrogenase, mitochondrial (Homo sapiens) (UniProt P05091) (assay: qHTS for Inhibitors of the Aldehyde Dehydrogenase Family (ALDH2) Primary screen (AID 2061308;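 also: plate controls were vehicle for no effect and reference inhibitor for full effect; nearly all actives have a fitted effect of over 55% in size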)). Details: ALDH2 enzyme inhibition qHTS, 1536-well; series mostly up to 56 µM; activity change, negative = inhibition: at the top concentration.
In the case of COc1cc(OC)cc(C(=O)Nc2ccc(Cl)c(-c3nc4ccc(N(C)C)cc4[nH]3)c2)c1, the “activity change, negative = inhibition” value is reported as -5.74% (inactive). In the case of C[C@@H]1O[C@@H](O[C@H]2[C@H](O)[C@@H](O)[C@H](OC[C@H]3O[C@@H](OC(=O)[C@]45CCC(C)(C)C[C@H]4C4=CCC6[C@@]7(C)CC[C@H](O[C@@H]8OC[C@H](O)[C@H](O[C@@H]9O[C@H](CO)[C@@H](O)[C@H](O)[C@H]9O)[C@H]8O)[C@@](C)(CO)C7CC[C@@]6(C)[C@]4(C)CC5)[C@H](O)[C@@H](O)[C@@H]3O)O[C@@H]2CO)[C@H](O)[C@H](O)[C@H]1O (stereo not given in full), the activity change, negative = inhibition is reported as 1.57% [at 11.2 µM] (inactive). Cc1ccc(S(=O)(=O)N2CCC[C@H]2c2ccc(F)cc2)cc1 was tested, and the “activity change, negative = inhibition” value was 1.49% (inactive). In the case of CN(C)C/C=C/C(=O)Nc1cc2c(Nc3ccc(F)c(Cl)c3)ncnc2cc1OC1CCOC1 (stereo not given), the “activity change, negative = inhibition” value is reported as 6.73% (inactive). With O=C(O)/C=C/c1ccc2occc2c1O[C@@H]1O[C@H](CO)[C@@H](O)[C@H](O)[C@H]1O the “activity change, negative = inhibition” value was -0.131% (inactive). O=C(Nc1cc(C(F)(F)F)ccc1N1CCCCC1)c1ccncc1 was tested, and the “activity change, negative = inhibition” value was 6.98% (inactive). OCCc1ccc(O[C@@H]2O[C@H](CO)[C@@H](O)[C@H](O)[C@H]2O)cc1 was tested, and the “activity change, negative = inhibition” value was 5.53% (inactive). O=C(/C=C/c1ccc(O)cc1)OCC1OC(O)C(OC2OC(CO)C(O)C(O)C2O)C(O)C1O (stereo not given) was tested, and the “activity change, negative = inhibition” value was 7.82% [at 28 µM] (inactive). CC(=O)OC1CC2(C)C3=CCC4(C)C5C(O)C(O)C(C(C)C)C5(C)CCC4(C)C3CCC2C(C)(C)C1OC1OC(CO)C(O)C(O)C1O (stereo not given) was tested, and the “activity change, negative = inhibition” value was 1.77% [at 16.9 µM] (inactive). With CC1(C)CC[C@]2(C(=O)O[C@@H]3O[C@H](CO)[C@@H](O)[C@H](O)[C@H]3O)CC[C@]3(C)C(=CCC4[C@@]5(C)CC[C@H](O[C@@H]6O[C@H](C(=O)O)[C@@H](O[C@@H]7O[C@H](CO)[C@@H](O)[C@H](O)[C@H]7O)[C@H](O)[C@H]6O[C@@H]6O[C@H](CO)[C@@H](O)[C@H](O)[C@H]6O)C(C)(C)C5CC[C@]43C)C2C1 (stereo not given in full) the “activity change, negative = inhibition” value was 6.47% [at 16.9 µM] (inactive). With C=C(C)[C@@H]1CC[C@]2(C)CC[C@]3(C)[C@H](CC[C@@H]4[C@@]5(C)CC[C@@H](O)C(C)(C)[C@@H]5CC[C@]43C)[C@@H]12 the “activity change, negative = inhibition” value was 3.08% [at 28 µM] (inactive). For C=C1C[C@]23C[C@H]1CC[C@H]2[C@@]12CC[C@H](O)[C@@](C)(C(=O)O1)[C@H]2[C@@H]3C(=O)O, the “activity change, negative = inhibition” value was -1.57% (inactive). For O=C(OCCOCCO)c1ccccc1Nc1cccc(C(F)(F)F)c1, the “activity change, negative = inhibition” value was 3.64% (inactive). With COC1=CC(=O)O[C@@H](CCc2ccccc2)[C@@H]1O the “activity change, negative = inhibition” value was 3.3% (inactive). In the case of COC(=O)/C=C/C=C/C(=O)OC1C=C2COC(=O)C2(O)C2(C)CCCC(C)(C)C12 (stereo not given), the “activity change, negative = inhibition” value is reported as -10.9% [at 28 µM] (inactive). In the case of COc1cc(C(=O)OC(COCCC(C)C)CN2CCOCC2)cc(OC)c1OC (stereo not given), the “activity change, negative = inhibition” value is reported as -4.83% (inactive). CC(=O)NC(CCC(=O)O)C(=O)NCCc1ccc(O)cc1 (stereo not given) was tested, and the “activity change, negative = inhibition” value was -4.83% (inactive). For C=C1CC2[C@@]3(C)C=CC(=O)C(C)(C)C3=C(O)C(=O)[C@@]2(C)C2(C(=O)OC)C(=O)C(C)OC(=O)[C@@]12C (stereo not given in full), the “activity change, negative = inhibition” value was -0.645% [at 28 µM] (inactive). For COCC1OC(OC(C)(C)C2CCC3(C)C=C(C4CCC5C4(C)CC(O)C4OC(C(C)(C)OC6OC(CO)C(O)C(O)C6NC(C)=O)CCC45C)CCC3O2)C(NC(C)=O)C(O)C1O (stereo not given), the “activity change, negative = inhibition” value was 8.52% [at 16.9 µM] (inactive). CC1=CCC(C(C)(C)O[C@@H]2O[C@H](CO[C@@H]3O[C@@H](C)[C@H](O)[C@@H](O)[C@H]3O)[C@@H](O)[C@H](O)[C@H]2O)CC1 (stereo not given in full) was tested, and the “activity change, negative = inhibition” value was -4.36% [at 28 µM] (inactive). For OC[C@H]1O[C@H](O[C@]2(CCl)O[C@H](CCl)[C@@H](O)[C@@H]2O)[C@H](O)[C@@H](O)[C@H]1Cl, the “activity change, negative = inhibition” value was 0.626% (inactive). In the case of COc1ccc2nccc(C(=O)CC[C@@H]3CCN(CC#Cc4cc(F)cc(F)c4F)C[C@@H]3C(=O)O)c2c1, the “activity change, negative = inhibition” value is reported as -24.7% (inactive). With Cc1cc(N2CCN(C(=O)Oc3ccc(-c4ccccc4)cn3)CC2)c2ccccc2n1 the “activity change, negative = inhibition” value was -2.53% (inactive). With CC(C)C(=O)O[C@@H]1[C@@H](O)[C@@H](O[C@H]2O[C@H](CO)[C@@H](O)[C@H](O)[C@H]2O)O[C@H](CO)[C@H]1O the “activity change, negative = inhibition” value was 4.69% [at 28 µM] (inactive). In the case of CCC/C=C/C(=O)O[C@H]1CC(C)(C)CC2[C@]13[C@H](O)O[C@@]21CCC2[C@@]4(C)CC[C@H](O[C@@H]5O[C@H](C(=O)O)[C@@H](O)[C@H](O[C@@H]6O[C@H](CO)[C@H](O)[C@H](O)[C@H]6O[C@@H]6O[C@@H](C)[C@H](O)[C@@H](O)[C@H]6O[C@@H]6OC[C@](O)(CO)[C@H]6O)[C@H]5O[C@@H]5O[C@H](CO)[C@H](O)[C@H](O)[C@H]5O)C(C)(C)C4CC[C@@]2(C)[C@]1(C)C[C@H]3OC(C)=O (stereo not given in full), the activity change, negative = inhibition is reported as 3.01% [at 11.2 µM] (inactive). With Nc1nc(-n2cc(C(=O)O)c(=O)c3cc(F)c(N4CC(O)C4)c(Cl)c32)c(F)cc1F the “activity change, negative = inhibition” value was -2.94% (inactive). With C=C1CC[C@@H]2C(C)(C)CCC[C@@]2(C)[C@@H]1CC/C(=C/C(=O)OC)COC(C)=O the “activity change, negative = inhibition” value was -0.876% (inactive). With CC(C(=O)Nc1cc(C#N)ccc1CCCC(=O)O)c1ccc(F)c2ccccc12 (stereo not given) the “activity change, negative = inhibition” value was 15.8% (inactive). COC(=O)C[C@@H]1C(C(=O)O)=CO[C@@H](O[C@@H]2O[C@H](CO)[C@@H](O)[C@H](O)[C@H]2O)/C1=C\COC(=O)/C=C\c1ccccc1 was tested, and the “activity change, negative = inhibition” value was 11.9% [at 28 µM] (inactive). For C=CC1(C)CC(O)C(C(=C)C(=O)OC)C(O)C1C(=C)CO (stereo not given), the “activity change, negative = inhibition” value was 7.32% (inactive). In the case of Cc1ccc2c(n1)Oc1ccc(C(C)C(=O)OCC(=O)N(C)C)cc1C2 (stereo not given), the “activity change, negative = inhibition” value is reported as 4.45% (inactive). CCOC(=O)c1cc(C#N)c(N2CCC(C(=O)NS(=O)(=O)Cc3ccccc3)CC2)nc1C was tested, and the “activity change, negative = inhibition” value was 10.7% (inactive). With O=C(CSc1nc2ccccc2c(=O)n1-c1ccccc1)Nc1ccc2c(c1)CCC2 the “activity change, negative = inhibition” value was -12.1% (inactive). OC[C@@]1(O)CO[C@H](OC[C@H]2O[C@@H](OC(CCCCc3ccc(O)cc3)CCc3ccc(O)cc3)[C@H](O)[C@@H](O)[C@@H]2O)[C@@H]1O (stereo not given in full) was tested, and the “activity change, negative = inhibition” value was -16.4% [at 16.9 µM] (inactive). With CC(C(=O)O)C1CCC2(C)C3C(=O)C=C4C(CCC(=O)C4(C)C)C3(C)CCC12C (stereo not given) the “activity change, negative = inhibition” value was -3.38% [at 28 µM] (inactive). With COC1CC(O[C@H]2CC[C@@]3(C)C(CCC4C3[C@H](OC(C)=O)[C@@H](OC(=O)/C=C/c3ccccc3)[C@]3(C)C(C(C)=O)CC[C@]43O)C2)OC(C)C1OC1CC(OC)C(OC2CC(OC)C(OC3OC(C)C(OC4OC(CO)C(O)C(O)C4O)C(OC)C3O)C(C)O2)C(C)O1 (stereo not given in full) the activity change, negative = inhibition was 6.42% [at 11.2 µM] (inactive). CC1(C)CC2=C3C=CC4C5(C)CCC(O)C(C)(C)C5CCC4(C)C3(C)CCC2(C)C(O)C1 (stereo not given) was tested, and the “activity change, negative = inhibition” value was -0.774% [at 28 µM] (inactive). COC1C=C(C)C(O)(CO)C2(C)CCCC(C)(C)C12 (stereo not given) was tested, and the “activity change, negative = inhibition” value was 7.05% (inactive). In the case of C[C@@H]1CCC2C(C)(C)[C@H](O)CC[C@]2(C)[C@@]12Cc1c(O)cc3c(c1O2)CNC3=O (stereo not given in full), the “activity change, negative = inhibition” value is reported as 8.83% (inactive). O=C(O[C@@H]1O[C@H](CO)[C@@H](O)[C@H](O)[C@H]1O)c1c(O)cc(O)cc1/C=C/c1ccccc1 was tested, and the “activity change, negative = inhibition” value was -3.87% [at 28 µM] (inactive).
